According to PubChem BioAssay AID977607 (Broad Institute, 2014):
The campaign covered roughly 1,500 compounds. About 460 (31%) were called active. About 1% were inconclusive and are not listed.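 How the source made its calls: active means curve reaches 40% activation over neutral controls at an AC40 no higher than the top valid tested concentration; inconclusive means no clear call, values can overlap the other calls; inactive means signal moving opposite to the expected increase, and the rest.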 Only a sample is shown. Potency and affinity values are given separately.

Assay: GLuc-reported insulin release enhancers, glucose-stimulated beta cells – cell-based, INS-1E, Gaussia luciferase, luminescence, cherry-pick, set 2, dose response (AID 977607);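 further: 0% = median of the plate neutral control wells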
Settings: INS-1E GLuc insulin secretion reporter, 2-3 h, active compounds read high; at 35 µM, 100% = signal doubled over neutral wells unless noted

Max activation, inactive:
COc1ccc(CNC(=O)CN2C(=O)NC3(CCCCCC3)C2=O)cc1 -13.8% [at 0.005 µM, 100% = signal doubled over neutral wells]
CCC(O)c1nc2ccccc2n1CCc1ccccc1 (stereo not given) -18.7% [at 0.005 µM, 100% = signal doubled over neutral wells]
CC1Cc2ccccc2N1C(=S)NC(=O)c1cccc(Br)c1 (stereo not given) -15.5% [at 0.005 µM, 100% = signal doubled over neutral wells]
CCOC(=O)c1nc2nc(-c3cccs3)cc(C(F)(F)F)n2n1 -16% [at 0.135 µM, 100% = signal doubled over neutral wells]
Cc1c(Cc2ccccc2)sc(NC(=O)C(C)(C)C)c1C(N)=O -18.8% [at 0.015 µM, 100% = signal doubled over neutral wells]
COc1ccc(/C(C)=N/Nc2ccc(C(=O)O)cc2)cc1OC 24.3%
COc1ccc(C(=O)/C=C2\NCCc3cc(OC)c(OC)cc32)cc1OC 24%
C=CCN1C(=O)c2n[nH]c(COC)c2C1c1ccc(F)cc1 (stereo not given) -25.3% [at 0.015 µM, 100% = signal doubled over neutral wells]
Cc1cc(=O)oc2c3c(cc(OCC(=O)NC(C)C)c12)OC(C)(C)CC3 34% [at 0.42 µM, 100% = signal doubled over neutral wells]
CC(=O)Nc1ccc(-c2ccnc3c2CC(C)(C(=O)Nc2cccc(OC(F)(F)F)c2)O3)cc1 (stereo not given) -44.4%
Nn1c(-c2ccccc2)cc(-c2ccccc2)cc1=O 27.3%
CNc1nc(OCC#N)nc(N2CCCCC2)n1 25%
COc1ccc(C(=O)N2CCc3cc(OC)c(OC)cc3C2c2ccc(OC)c(OC)c2)cc1OC (stereo not given) 24.4% [at 0.005 µM, 100% = signal doubled over neutral wells]
COc1cc2c(cc1OC)CN(C(=O)Cc1ccccc1)CC2 -21.2%
Cc1ccccc1SC1CCN(C(=O)C2CCC(=O)N(C3CC3)C2)CC1 (stereo not given) -25.3%
CCOc1ccc(OCCC(=O)N(CC)CC(=O)NCc2cccs2)cc1 -21% [at 11 µM, 100% = signal doubled over neutral wells]
O=C(CC(NC(=O)c1ccccc1)c1ccccc1)Nc1cccc2ccccc12 (stereo not given) -27.5%
Nc1[nH]c(C(=O)c2ccccc2)c(-c2c(F)cccc2F)c1C(=O)c1ccc(Cl)c(Cl)c1 53.9%
C#Cc1cccc(-n2nnc(C(=O)OC)c2-c2ccccc2)c1 -13.8% [at 0.42 µM, 100% = signal doubled over neutral wells]
COc1ccc(CCC(=O)NC2CCC(C)CC2)cc1 (stereo not given) -13.6% [at 0.135 µM, 100% = signal doubled over neutral wells]
COC(=O)C1=C(C)NC(=S)NC1c1ccc(OC)cc1 (stereo not given) -18.4% [at 0.135 µM, 100% = signal doubled over neutral wells]
c1ccc2c(NCC3CCCO3)nc(N3CCCCC3)nc2c1 (stereo not given) -16.1% [at 3.8 µM, 100% = signal doubled over neutral wells]
CC1=CC(c2ccccc2)n2nc(NC(=O)CCC(=O)O)nc2N1 (stereo not given) -12.8% [at 1.2 µM, 100% = signal doubled over neutral wells]
CC(=O)c1ccc(OCC(=O)N(C2CCCCC2)C2CCS(=O)(=O)C2)cc1 (stereo not given) -11% [at 0.0016 µM, 100% = signal doubled over neutral wells]
CCN(Cc1ccccc1)S(=O)(=O)c1ccc(C(=O)Nc2nnc(C)o2)cc1 39.3% [at 3.8 µM, 100% = signal doubled over neutral wells]
CN(C)CCCN(C(=O)CCOc1ccccc1)c1nc2ccc(F)cc2s1 -14.1% [at 0.015 µM, 100% = signal doubled over neutral wells]
COc1cc2c(cc1OC)CN(C(=O)CNS(=O)(=O)c1ccc(C)c(C)c1)CC2 13.4% [at 11 µM, 100% = signal doubled over neutral wells]
COc1ccccc1-c1cnc2c(c1)C(=O)N([C@H](C)CO)C[C@@H](C)[C@@H](CN(C)C(C)=O)O2 35.5% [at 0.015 µM, 100% = signal doubled over neutral wells]
O=C(NC1CCCCC1)c1cccnc1Sc1ccccc1 -28.1% [at 0.015 µM, 100% = signal doubled over neutral wells]
CCCCc1nc(NCCN)c(C#N)c2c1CSC(C)(C)C2 -17.6% [at 0.046 µM, 100% = signal doubled over neutral wells]
O=C(NC(=S)NCC1CCCO1)c1ccc(Cl)cc1Cl (stereo not given) -19.4% [at 0.005 µM, 100% = signal doubled over neutral wells]
O=C(Nc1ccc(Br)cc1)c1cc2ccccn2n1 -31.1% [at 0.42 µM, 100% = signal doubled over neutral wells]
O=C(OCc1c(-c2ccccc2)ncc2ccccc12)c1cccs1 -36.4% [at 11 µM, 100% = signal doubled over neutral wells]
CCc1nc2ccc(C(=O)N(C)CCCN(C)C)cn2c1N(C=O)CCC(C)C -21.2% [at 1.2 µM, 100% = signal doubled over neutral wells]
O=C(O)CNS(=O)(=O)c1ccc2c(c1)Cc1cc(S(=O)(=O)NCC(=O)O)ccc1-2 -16.4% [at 0.0016 µM, 100% = signal doubled over neutral wells]
